According to PubChem BioAssay AID1028 (SRMLSC, 2008):
Entries with a potency or affinity are not part of this list. A number with no mark means an inactive call.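 Rule for the calls: active = enzyme inhibitor confirmed by dose series, half-maximal inhibitory concentration at most 40 µM; inactive = the rest.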

The compounds below were run against diphosphomevalonate decarboxylase (Streptococcus pneumoniae D39) (UniProt Q9FD53) (assay: diphosphomevalonate decarboxylase inhibitor confirmation – biochemical, cuvette format, coupled NADH fluorescence (AID 1028)). Conditions: purified DPM-DC, rate, at 50 µM, stronger effect = higher value.

Structure (SMILES) | inhibition [%]
COc1ccc2nc(-c3ccncc3)oc2c1 | 4.83
COc1ccc2nc(-c3ccc(F)cc3)oc2c1 | 4.34
COc1ccc2oc(-c3ccc(F)cc3)nc2c1 | 1.68
COc1ccccc1-c1nc2cc(N)ccc2o1 | 14.5
COc1ccc2nc(-c3cc(C)ccc3C)oc2c1 | 1.13
Nc1ccc2oc(-c3cccc(F)c3)nc2c1 | 10.4
COc1ccc2oc(-c3cc(C)ccc3C)nc2c1 | 2.66
Nc1ccc2oc(-c3ccc(F)cc3)nc2c1 | 13.4
COc1ccccc1-c1nc2ccccc2o1 | 6.39
Cc1ccc(-c2nc3ccccc3o2)cc1F | 9.15
COc1ccc2oc(-c3cccc([N+](=O)[O-])c3)nc2c1 | 7.59
c1ccc(-c2nc3ccccc3o2)cc1 | 2.96
COc1ccc2oc(-c3ccncc3)nc2c1 | -0.2
Clc1cccc(-c2nc3ccccc3o2)c1 | 1.68
COc1ccc2nc(-c3cc(OC)c(OC)c(OC)c3)oc2c1 | 3.99
Nc1ccc2oc(-c3ccc(Cl)cc3)nc2c1 | 12.8
Cc1ccccc1-c1nc2cccc(N)c2o1 | -2.22
Cc1ccc(C)c(-c2nc3c(N)cccc3o2)c1 | 6.19
Cc1ccc(C)c(-c2nc3ccccc3o2)c1 | -0.27
O=C(c1ccccc1-n1sc2ccccc2c1=O)N1CCCC1 | 16.1
O=C(NC1CC1)c1ccccc1-n1sc2ccccc2c1=O | 8
COc1ccc2oc(-c3cccc(C)c3)nc2c1 | 2.37
COc1ccc(OC)c(-c2nc3cc(OC)ccc3o2)c1 | 2.12
Cc1ccc(-c2nc3ccccc3o2)cc1 | 7.2
